# In PubChem BioAssay:
# Calls of active or inactive are those of the source. Unless noted, how the calls were made is not given here.
# What was measured:
# [1] = Brca1-Bard1 BiLC signal decrease – luminescence, single concentration, counter-screen for Mdm2/MdmX interaction inhibitor project, confirmation (AID 504668); settings: Brca1/Bard1 bimolecular luciferase complementation counterscreen, at 8 µM, stronger effect = higher value
# PEG-3 [2] = biological target: PEG-3 (UniProt Q6IN02); experiment: inhibition of PEG-3 promoter-driven reporter – cell-based, HeLa, luciferase, CREF/GAPDH counter-screen panel, dose response (AID 624167); settings: CREF/GAPDH counter-screens; HeLa PEG-Prom luciferase reporter, overnight, run 1, dose range 1, at 100 µM (top of the series) unless noted
# PEG-3 [3] = biological target: PEG-3 (UniProt Q6IN02); experiment: as above; settings: CREF/GAPDH counter-screens; HeLa PEG-Prom luciferase reporter, overnight, run 2, dose range 1, at 100 µM (top of the series) unless noted
# Rat fibroblasts (CREF) [4] = experiment: as above; settings: CREF/GAPDH counter-screens; run 1, dose range 1, at 100 µM (top of the series)
# Rat fibroblasts (CREF) [5] = experiment: as above; settings: CREF/GAPDH counter-screens; run 2, dose range 1, at 100 µM (top of the series)
# [6] = biological target: Tumor necrosis factor receptor superfamily member 10B (Homo sapiens) (UniProt O14763); experiment: viability loss of caspase-8 NB7 cells with TRAIL – with/without TRAIL, luminescence panel, confirmation (AID 651596; in the data active means activity above about 50%); settings: NB7 neuroblastoma + caspase-8, TRAIL sensitization, NB7 Caspase-8, with TRAIL, mean of runs, at 10 µM, stronger effect = higher value
# [7] = as above; settings: NB7 neuroblastoma + caspase-8, without TRAIL, NB7 Caspase-8, without TRAIL, mean of runs, at 10 µM
# [8] = NFkB reporter suppression in cystic fibrosis bronchial cells – cell-based, uHTS hits, panel, cytotoxicity readout, dose response (AID 624344); settings: CF bronchial epithelial cells, PAF-induced NFkB reporter inhibition, with PAF, run 1; at 79 µM (top of the series) unless noted
# [9] = as above; settings: CF bronchial epithelial cells, PAF-induced NFkB reporter inhibition, with PAF, run 2; at 79 µM (top of the series) unless noted
# Chain of PEG-3 (Q6IN02 whole entry, looked up): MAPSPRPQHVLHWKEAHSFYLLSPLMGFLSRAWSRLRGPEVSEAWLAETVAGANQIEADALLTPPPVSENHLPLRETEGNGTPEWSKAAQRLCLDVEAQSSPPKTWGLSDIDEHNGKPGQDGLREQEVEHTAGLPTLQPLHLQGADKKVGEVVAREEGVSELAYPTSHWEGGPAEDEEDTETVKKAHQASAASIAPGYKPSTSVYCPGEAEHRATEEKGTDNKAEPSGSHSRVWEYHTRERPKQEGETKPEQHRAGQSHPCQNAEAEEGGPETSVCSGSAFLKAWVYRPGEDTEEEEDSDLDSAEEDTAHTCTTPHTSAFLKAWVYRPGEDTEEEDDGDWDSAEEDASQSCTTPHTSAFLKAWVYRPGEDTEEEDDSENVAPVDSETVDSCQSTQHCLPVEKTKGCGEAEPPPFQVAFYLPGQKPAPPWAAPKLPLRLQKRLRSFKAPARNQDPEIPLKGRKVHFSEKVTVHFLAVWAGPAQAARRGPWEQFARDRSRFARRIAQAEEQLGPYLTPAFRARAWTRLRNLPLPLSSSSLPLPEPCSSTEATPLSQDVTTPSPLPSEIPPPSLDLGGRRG
# Chain of Tumor necrosis factor receptor superfamily member 10B (Homo sapiens) (O14763 whole entry, looked up): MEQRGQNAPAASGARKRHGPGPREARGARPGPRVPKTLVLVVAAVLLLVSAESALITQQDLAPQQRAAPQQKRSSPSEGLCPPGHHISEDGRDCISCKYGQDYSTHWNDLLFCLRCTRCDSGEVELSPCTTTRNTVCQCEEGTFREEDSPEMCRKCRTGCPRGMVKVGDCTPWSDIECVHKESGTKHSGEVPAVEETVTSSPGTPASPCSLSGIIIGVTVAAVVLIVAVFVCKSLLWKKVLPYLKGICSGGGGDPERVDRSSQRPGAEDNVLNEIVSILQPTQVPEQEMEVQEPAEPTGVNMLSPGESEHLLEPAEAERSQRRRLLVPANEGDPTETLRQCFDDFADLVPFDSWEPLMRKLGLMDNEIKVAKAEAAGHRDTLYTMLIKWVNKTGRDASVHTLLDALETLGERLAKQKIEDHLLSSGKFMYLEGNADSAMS
Structure (SMILES),inhibition [1],inhibition (PEG-3 [2]),inhibition (PEG-3 [3]),inhibition (Rat fibroblasts (CREF) [4]),inhibition (Rat fibroblasts (CREF) [5]),activity [6],activity [7],inhibition [8],inhibition [9]
COc1ccc(C(=O)CN2C(=O)c3ccccc3S2(=O)=O)cc1,25.5% (active),99.1%,97.6%,96.6%,97.6%,70.2%,70.8%,–,–
CC(C)(C)c1ccc(C(=O)O/N=C(\N)c2ccccn2)cc1,28% (active),102%,99%,101%,99.9%,99.8%,99.8%,–,–
Cc1nc2cc(-c3ccccc3)sc2c(=O)n1N,30% (active),102%,97.8%,93.7%,92%,73.1%,73.6%,–,–
Cc1ccc(C(=O)O/N=C(\N)c2ccccn2)cc1,34% (active),102%,100%,100%,101%,–,–,–,–
O=c1c2ccccc2sc2ccc(C#CC3(O)CCCCC3)cc12,25.4% (active),99.4%,98%,100%,100%,97.6%,97.2%,–,–
CCc1c(C)nc2ccc(Br)cc2c1SCCC#N,23.1% (active),–,–,–,–,–,–,105%,113%
Cc1ccc(-c2nnc(SCC(=O)Nc3ccccc3F)o2)cc1,32.6% (active),98.6%,94.7%,97.2%,97.2%,83%,83.2%,–,–
CN(C)CCCN(C(=O)c1ccc(C(=O)c2ccccc2)cc1)c1nc2cc3c(cc2s1)OCO3,31.7% (active),99.4%,102%,–,–,46.7%,54.3%,–,–
Cc1ccc2oc(/N=C(\N)NC(=O)C(C)(C)C)nc2c1,31.8% (active),98%,94.5%,82.5%,79.9%,–,–,–,–
O=C(Nc1ccc(N2CCOCC2)cc1)c1cnsn1,32.1% (active),96.4%,98.9%,97.9%,60.2%,78.7%,75.9%,–,–
O=C(CCn1cnc(-c2ccccc2)c1-c1ccccc1)N/N=C/c1ccccc1O,25.7% (active),100%,101%,86.7%,94.1%,–,–,–,–
CN(C(=O)OC(C)(C)C)c1ccc(-c2nc3ccccc3s2)cc1,24.8% (active),96.5%,98.2%,–,–,92.6%,91.2%,–,–
FC(F)(F)c1nnc2c(Sc3ccc(Cl)cc3)nc3ccccc3n12,31.6% (active),–,–,–,–,–,–,98%,109%
CN1CCN(c2ncnc3scc(-c4ccccc4Cl)c23)CC1,28.7% (active),–,–,–,–,–,–,113%,100%
COc1ccc(-c2cn[nH]c2-c2ccc(O)cc2O)cc1,25.3% (active),–,–,–,–,–,–,104%,112%
CC(C)Nc1ncnc2ccc(Br)cc12,24.8% (active),–,–,–,–,–,–,118%,104%
O=C(NC1=NCCS1)C1COc2ccccc2O1 (stereo not given),34% (active),96.4%,97.6%,86.9%,87.4%,–,–,–,–
CCC(C)Oc1cc(-c2ccnc(Nc3cccc(Cl)c3)n2)ccn1 (stereo not given),25.4% (active),–,–,–,–,–,–,102%,117%
CCOc1ccc(C(=O)O/N=C(\N)c2ccccn2)cc1,33% (active),98%,98.8%,97.8%,98.6%,–,–,–,–
COc1ccc(-c2nsc3c(N4CCCCC4C)ncnc23)cc1 (stereo not given),24.8% (active),89.7%,93.5%,–,–,86.8%,87.7%,–,–

Structure (SMILES),inhibition [1],inhibition (PEG-3 [2]),inhibition (PEG-3 [3]),inhibition (Rat fibroblasts (CREF) [4]),inhibition (Rat fibroblasts (CREF) [5]),activity [6],activity [7],inhibition [8],inhibition [9]
Cc1cc(C(=O)COC(=O)c2ccccc2O)c(C)n1CC1CCCO1 (stereo not given),35.8% (active),99.1%,101%,99.6%,99.2%,91.2%,88.9%,–,–
COc1cccc(/C=N/NC(=O)c2c(C)nc3ccc(Cl)cn23)c1O,34.5% (active),59.6%,61.9%,44.7%,46.7%,–,–,–,–
CCN1CCN(Cc2ccc(NC(=O)c3ccc(C)c(NC(=O)C(=O)c4c[nH]c5ccccc45)c3)cc2C(F)(F)F)CC1,30.8% (active),–,–,–,–,–,–,103%,112%
Cc1ccc(C(=O)Nc2cc3ccccc3oc2=O)cc1,31.8% (active),84.5%,78.7%,84.6%,87.1%,–,–,–,–
COc1ccc(C(NC(=O)C(C)C)c2ccc3cccnc3c2O)cc1 (stereo not given),28.9% (active),67.9%,60.6%,75.6%,61.5%,–,–,–,–
c1ccc(-c2noc(-c3ccc4c(c3)OCO4)n2)nc1,29.3% (active),91.3%,94.5%,95.9%,95.7%,93.2%,93.7%,–,–
O=C(O)c1cccc(COc2ccc3c(c2)CCC3)c1,24.1% (active),98.5%,99.1%,91.1%,89.3%,–,–,–,–
CC(C)(C)c1ccc(Cn2c(=O)cnc3ccccc32)cc1,25.9% (active),100%,100%,98.2%,84.5%,–,–,–,–
Cc1cnc(NC(=O)c2ccc3c(c2)OCCO3)s1,28.6% (active),98.1%,97%,100%,99.6%,98.2%,98.5%,–,–
O=C(CNc1ccccc1)N/N=C/c1c(O)ccc2ccccc12,26.6% (active),44.6%,64.1%,73.1%,49.7%,–,–,–,–
Cc1c(C=O)c(C=O)c(C)n1Cc1ccccc1,30.8% (active),–,–,–,–,–,–,118%,103%
C=CCc1cccc(/C=N/NC(=O)C(C)Nc2cccc(C)c2)c1O (stereo not given),34.9% (active),60.8%,62%,39.7%,47.8%,–,–,–,–
COC(=O)c1nn(-c2ccc3c(c2)CCN3C(C)=O)cc1O,31% (active),96.2%,97.9%,99.1%,99.2%,86.6%,85.3%,–,–
Oc1ccc(CCNc2ncnc3ccc(Cl)cc23)cc1,28.6% (active),–,–,–,–,–,–,113%,106%
Cc1ccc2nc(-c3ccccc3)cn2c1,32.2% (active),97.5%,99%,100%,99.1%,94%,93.9%,–,–
COc1ccc2[nH]c3c(c2c1)CCNC3=O,34.4% (active),–,–,–,–,–,–,103%,103%
Cc1cccc(CNc2ncnc3ccc(-c4ccoc4)cc23)c1,23.8% (active),–,–,–,–,–,–,114%,106%
O=C(NCCc1ccccc1)c1ccc2c(c1)OCCO2,27.8% (active),94.6%,97.9%,99%,98.4%,89.7%,90.2%,–,–
CC(C)CN=C(NS(=O)(=O)c1ccccc1)C(Cl)(Cl)Cl,35.9% (active),–,–,–,–,–,–,102%,112%
